# mIDH1 inhibitor – qHTS for Inhibitors of mutant isocitrate dehydrogenase 1 (IDH1): qHTS; Potency, µM (top dose mostly 76.6 µM), without a hit: at the highest dose activity change, negative = inhibition, most hits filed as inhibitors; IDH1-R132H enzyme, NADPH consumption, diaphorase/resazurin fluorescence; hit rate 0.093% among 390,000; AID 602179, 2012; further: on the % scale 0 is the no-effect control and ±100 the full control effect; nearly all actives have a fitted effect of over 65% in size
#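 IDH1-R132H (0.5 ug/mL) preincubated 30 min with compound, then NADPH (0.016 mM) and alpha-KG (2 mM) added; 80 min at RT, pH 7.5. Remaining NADPH coupled via diaphorase/resazurin to fluorescence (540/590 nm); concentration-response curves normalized to no-enzyme control.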
# GLP1R inv ag – qHTS of GLP-1 Receptor Inverse Agonists (Inhibition Mode); Glucagon-like peptide 1 receptor (Homo sapiens), P43220; HEK293 GLP-1R CRE-luciferase, luminescence, 24 h; GLP-1R form is constitutively active; Potency, µM (top dose mostly 38.3 µM), without a hit: at the highest dose activity change, negative = inhibition, actives largely listed as inhibitors; hit rate 1.6% among 410,000; AID 624417, 2012; further: on the % scale 0 is the no-effect control and ±100 the full control effect; nearly all actives have a fitted effect of over 55% in size
# Target sequence (P43220 whole entry, looked up): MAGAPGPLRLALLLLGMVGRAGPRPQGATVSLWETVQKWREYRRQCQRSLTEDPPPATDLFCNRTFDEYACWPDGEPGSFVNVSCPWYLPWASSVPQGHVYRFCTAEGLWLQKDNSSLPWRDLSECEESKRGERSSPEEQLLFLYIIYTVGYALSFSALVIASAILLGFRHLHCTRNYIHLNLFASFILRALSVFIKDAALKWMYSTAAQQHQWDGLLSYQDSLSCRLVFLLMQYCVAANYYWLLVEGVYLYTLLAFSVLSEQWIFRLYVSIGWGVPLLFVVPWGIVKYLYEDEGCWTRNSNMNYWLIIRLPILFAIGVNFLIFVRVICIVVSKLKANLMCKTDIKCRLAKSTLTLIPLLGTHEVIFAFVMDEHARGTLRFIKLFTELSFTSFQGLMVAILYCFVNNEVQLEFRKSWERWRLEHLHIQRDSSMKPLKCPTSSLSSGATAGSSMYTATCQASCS
#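 Seeding at 200 cells/uL, 12 h culture, 24 hr compound treatment, then luciferase reagent and a luminescence read; cells are HEK293 stably expressing a constitutively active GLP-1R plus cAMP-responsive luciferase.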
# GLP1R ag – qHTS of GLP-1 Receptor Agonists. Glucagon-like peptide 1 receptor (Homo sapiens), P43220. HEK293 GLP-1R CRE-luciferase, luminescence, 4-6 h; cells express a hypersensitive GLP-1R form. Potency, µM (highest dose often 45.6 µM), inactives show top-dose activation, hits mostly activators. hit rate 0.007% among 380,000; further: % of control where 0% means no effect
# GLP1R cytotox – qHTS of GLP-1 Receptor Inverse Agonists: Cytotox Screen. HEK293 cAMP-luciferase reporter cells, luminescence, 24 h. Potency, µM (series often up to 38.3 µM), without a hit: top-dose activity change, negative = inhibition, actives largely listed as inhibitors. hit rate 0.13% among 410,000;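 further: loss of luciferase light is scored as toxicity; on the % scale 0 is the no-effect control and ±100 the full control effect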
#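 Here, cytotoxicity is scored as loss of luminescence. The MLSMR collection was tested on cells seeded in medium containing 10% Nu serum, with a 24 hr compound exposure preceded by 12 hours of culture.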
# TrxR1 substrate – qHTS Assay for Substrates of Mammalian Selenoprotein Thioredoxin Reductase 1 (TrxR1): qHTS. purified TrxR1 substrate turnover, NADPH consumption readout. Potency, µM (titrated, usually from 114 µM), for inactives: at the highest dose activity change, negative = substrate turnover. hit rate 0.01% among 390,000. AID 588456, 2011; further: on the % scale 0 is the no-effect control and ±100 the full control effect; nearly all actives have a fitted effect of over 50% in size
#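 Rat TrxR1, dispensed at 90 nM, was prereduced with 400 uM NADPH (final) for 5 min at ~22 deg C, then incubated with compound 15 min before 400 uM selenite. A first-read NADPH fluorescence drop versus no-compound background flagged substrates.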
# rTrxR1 inhibitor – qHTS Assay for Inhibitors of Mammalian Selenoprotein Thioredoxin Reductase 1 (TrxR1): qHTS. hit rate 1% among 390,000. AID 588453, 2011. recombinant rTrxR1, NADPH fluorescence consumption, selenite substrate. Potency, µM (highest dose often 114 µM), inactives show top-dose activity change, negative = inhibition, actives largely listed as inhibitors; further: on the % scale 0 is the no-effect control and ±100 the full control effect; nearly all actives have a fitted effect of over 65% in size
#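 Rat TrxR1 (90 nM in the dispensed reagent) was pre-reduced with 400 uM NADPH for 5 min at room temperature, then incubated with compound for 15 min. After 400 uM selenite was added, NADPH fluorescence (Ex 340/Em 450 nm) was followed for 8 min.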
# Starred values were filed as active, the others as inactive; u = inconclusive; x = no result shown; [ ] = dose if it differs, or a comment. Sampled rows, rich in hits. Any-hit rate of the full collection: about 2.7%. The call rests on the fitted dose curve; in most records, active means well fitted curve in the direction sought with a large enough effect; inconclusive means small, poorly fitted or top-dose-only effect, or another doubt; inactive means no such curve, though single readings can be large; an effect the other way counts as inactive or inconclusive. Potency means the concentration at half of the fitted maximal effect.
SMILES,mIDH1 inhibitor,GLP1R inv ag,GLP1R ag,GLP1R cytotox,TrxR1 substrate,rTrxR1 inhibitor
CC1C(=O)C(C)C(c2cc(Cl)ccc2O)NC1c1cc(Cl)ccc1O (stereo unspecified),4%,5.6µM*,-3%,u,5%,38%[57.1 µM]
O=C(ONC1=NCCCCC1)c1cccc([N+](=O)[O-])c1,17%,u,14%,11µM*,12%[57.1 µM],20%[57.1 µM]
CCOC(=O)c1c(NC(=O)/C=C/C(=O)O)sc(C)c1-c1ccc(Cl)cc1,u,5µM*,-5%,u,-6%,5%
O=C(Nc1noc2ccccc12)c1ccc(F)cc1,x,14%,x,9%,3%,17%
Cc1ccc(N2C(=O)N(CC(=O)Nc3ccc([N+](=O)[O-])cc3)C(=O)C2C)cc1 (stereo unspecified),7%,11µM*,8%,-5%,-21%,-18%
COCCCNC(=S)N1CCN(C(c2ccccc2)c2ccccc2)CC1,6%,10µM*,4%,13%,-3%,5%
NC(=O)CCN1CCCCC1,-5%,12%,5%,-7%,-4%,4%
CNC(=O)c1nnsc1S(=O)(=O)c1ccc(Cl)cc1,-5%,4.5µM*,-8%,u,3%,0.28µM*
COc1ccc(OCC(O)CN(C2CCCCC2)C2CCCCC2)cc1 (stereo unspecified),4%,u,9%,-18%,7%[57.1 µM],5%[57.1 µM]
CCCN(CCC)c1nc(-c2ccccn2)nc2ccccc12,4%,3.5µM*,18%,u,0%,2%
CCOC(=O)/C(=C\c1ccc(N2CCC(c3ccccc3)=N2)cc1)C(C)=O,7%,u,-19%,-9%,-11%,-25%
CC(C)(C)S(=O)(=O)N1C[C@H]2CC/C=C\C/C=C\2[C@@H]1CCO,5%,2.8µM*,-5%,2%,x,x
CCN1CCOC(=O)C1CC(=O)Nc1ccccc1C(F)(F)F (stereo unspecified),28%,9%,1%,8%,14%,u
OCCN1CCN(C2CCC(c3ccc(F)cc3)c3ccc(F)cc32)CC1 (stereo unspecified),4%,2µM*,1%,u,-1%,14%
Nc1nc(Cl)nc2c1ncn2[C@@H]1O[C@H](CO)[C@H](O)C1F (stereo partly specified),x,x,26%,x,x,x
COc1ccc(C(=O)Nc2cccc(C(=O)NCc3ccccc3)c2)cc1,-3%,-29%,3%,-23%,-1%,27%
O=C(NC1CCCC1)C(c1ccccc1F)N(C(=O)c1ccco1)C1CCCC1 (stereo unspecified),-2%,u,-9%,-16%,-7%,-9%
CCN1CCN(C(=S)NC(=O)c2cccs2)CC1,-1%,-32%,3%,u,6%,-10%
CCCSc1nsc(NC(=O)C(c2ccccc2)c2ccccc2)n1,0%,3.2µM*,-11%,u,14%[57.1 µM],25%[57.1 µM]
CCn1nc(-c2ccc(C)cc2)nc2c(=O)n(C)c(=O)nc1-2,x,x,x,x,50µM*,u
CCOc1ccc(S(=O)(=O)N(CC(=O)NCCSc2ccccc2)c2ccccc2)cc1,23%,-2%,0%,-11%,3%,16%
Cc1ccc(C)c(-n2c(SCC(=O)NCC3CCCO3)nnc2-c2ccoc2C)c1 (stereo unspecified),3%,-1%,5%,-6%,3%,28µM*
COc1ccc(N2CCN(C(=O)c3cnc(N4CCOCC4)c4ccccc34)CC2)cc1,-14%,16%,x,25%,-4%[57.1 µM],1%[57.1 µM]
O=S(=O)(c1ccc2ccccc2c1)N1CCN(C(=S)Nc2ccc(F)c(Cl)c2)CC1,9%,4.5µM*,-4%,-22%,-3%,9%
O=C(COc1ccc([N+](=O)[O-])cc1)Nc1cccc2cccnc12,-3%,5%,-5%,1%,-2%,14%
SMILES,mIDH1 inhibitor,GLP1R inv ag,GLP1R ag,GLP1R cytotox,TrxR1 substrate,rTrxR1 inhibitor
O=C1C2C3C=CC(C4CC34)C2C(=O)N1/N=C/c1ccc([N+](=O)[O-])o1 (stereo unspecified),1%,57%,14%,-13%,-4%[57.1 µM],14µM*
Cn1c(=S)n(C)c2ccccc21,2%,6%,-2%,5%,1%,13%
CCc1ccc(C2CC(=O)Oc3c2c(=O)n(C)c2ccccc32)cc1 (stereo unspecified),u,-9%,x,2%,13%[11.4 µM],3%
CC(=O)N1CN(Cc2ccccn2)Cc2c1sc1c2CCCC1,7%,17%,-3%,-1%,-2%,50µM*
CC(C)(C)c1ccc(-c2csc(NNC3=NCCCCC3)n2)cc1,u,-3%,8%,0%,-7%,-8%
CC(=NNC(=S)N1CC2CCC(CC2)C1)c1ccccn1,-7%,u,-5%,6.3µM*,x,x
Cc1cc(C(C)(C)C)oc1C(=O)OCC(=O)NC1CCCCC1,10%,u,19%,3%,-3%,18%
CC[C@]12c3[nH]c4ccc(Cl)cc4c3CCN1C(=O)[C@@H](CC(=O)NCc1cccc(C(F)(F)F)c1)C[C@@H]2C(=O)N1CCN(C(=O)c2ccco2)CC1,-16%,10µM*,-1%,u,0%,6%
CCCCNc1ccc(C(F)(F)F)cc1S(=O)(=O)NCCc1ccc(F)cc1,11%,u,-1%,4%,-4%,27%
CC(=O)c1cccc(OCc2cc(C(=O)N(C)C(C)c3ccccn3)no2)c1 (stereo unspecified),-1%,-15%,0%,-13%,4%,50µM*
CCCN(CC(=O)Nc1ccccc1C)C(=O)c1ccc(-c2ccc([N+](=O)[O-])cc2)o1,-19%,-10%,0%,-10%,-3%,3.5µM*
CNc1ccc(/C=C/c2ccccc2)cc1,x,x,x,x,9%,-9%
Cc1nn(C)c(C(=O)Sc2ccccc2)c1[N+](=O)[O-],-7%,2%,1%,2%,-20%,u
CCc1ccc(N(C(=O)c2snc(C(N)=O)c2N)C(C(=O)NC2CCCC2)c2ccco2)cc1 (stereo unspecified),-25%,u,12%,-3%,-13%,-10%

# High-throughput results deposited in PubChem by National Center for Advancing Translational Sciences (NCATS).
